High-throughput results as filed in PubChem.
This is a sample that favours compounds with a hit; in the whole collection about 2.6% have one here.
aDG glyco up – increases alpha dystroglycan glycosylation; AID 624168; Pro5-aDG cells, alpha-DG glycosylation AlphaScreen (IIH6); 0% Pro5, 100% B10-LARGE cell signal; activation, % at 10 µM; hit rate 0.22% among 360,000;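 active = activation of at least 8% versus controls, or a plate z-score of at least 8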;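 note: Pro5 are CHO cells carrying HIG-tagged alpha-DG that lacks glycosylation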
LMP1 NFkB inh – reduces LMP1-driven NF-kappaB luciferase signal | LMP1-induced NF-kappaB luciferase reporter cells, luminescence | inhibition, % at 12.5 µM | hit rate 0.69% among 350,000; in the data active = inhibition above about 41%; inconclusive = no clear call, values can overlap the other calls
TROY signal inh – TROY signaling inhibition | Q293 LMP1-TROYcd NF-kB luciferase reporter, 4 h | inhibition, % at 10 µM | hit rate 0.98% among 360,000 | AID 1347056;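 active = compounds whose plate-normalised and pattern-corrected inhibition of the luciferase reporter signal at the single screening dose is 50% or more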
HSP90 inh – inhibitors of HSP90 luciferase refolding in rabbit reticulocyte lysate; luciferase refolding luminescence, 3 h; hit rate 0.91% among 290,000; inhibition, % at 5.6 µM; AID 1789;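 active = inhibition above the screen-wide mean plus 3 SD, computed separately per campaign, cut at about 16% in these data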;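 note: inhibitors lower the luminescence because luciferase stays unfolded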
LGR2 antag – inhibitors of bursicon-induced Drosophila LGR2 receptor cAMP signaling | HEK293 LGR2, CRE-luciferase, bursicon-stimulated, 4 h | inhibition, % at 9.99 µM | hit rate 0.35% among 380,000;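 active = drop in luminescence signal, shown as inhibition above about 50% in the replicate tests, limit read from the data, passing the limit was not always enough; inconclusive = probably only some replicates passing the limit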;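 note: agonist challenge used bursicon conditioned medium at about half maximal strength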
TWEAK-Fn14 inh – TWEAK-Fn14 signaling inhibition. TWEAK-stimulated Fn14 reporter cells, luciferase luminescence, 8 h. inhibition, % at 10 µM. hit rate 2% among 360,000. AID 1159606; in the data active = inhibition above about 50%
Large screens that a line does not name were inactive.

CCc1cnc(N2[C@H](C#N)[C@@H](c3ccccc3C3=CCCCC3)[C@@H]2CO)s1	none (no result: aDG glyco up, LMP1 NFkB inh, TROY signal inh, HSP90 inh, TWEAK-Fn14 inh)
CCSc1nnc(NC(=O)CCn2c(=O)oc3ccccc32)s1	LMP1 NFkB inh 79 (no result: HSP90 inh, LGR2 antag)
O=C(Nc1nc(-c2ccc(F)cc2)cs1)C1CCN(C(=O)c2ccc(F)cc2)CC1	TWEAK-Fn14 inh 57.4 (no result: HSP90 inh)
CN(Cc1ccccc1)C(=O)c1cccc(NC(=O)Cc2ccc(NC(=O)C3CCN(C(=O)CCc4ccccc4)CC3)cc2)c1	TROY signal inh 57, TWEAK-Fn14 inh 85 (no result: HSP90 inh)
O=C(CSc1nnc(Cn2nnc3ccccc32)o1)N(Cc1ccc(F)cc1)c1ccccc1	TWEAK-Fn14 inh 56 (no result: LGR2 antag)
CCOC(=O)C(C)Sc1nc(-c2cccs2)ccc1C#N (configuration not stated)	LMP1 NFkB inh 60
O=C(Nc1cccc(F)c1)N1CC(=O)N2[C@H](CO)[C@H](c3ccc(-c4ccc(F)cc4)cc3)[C@@H]2C1	none (no result: aDG glyco up, LMP1 NFkB inh, TROY signal inh, HSP90 inh, TWEAK-Fn14 inh)
COc1ccc(N2CCN(C(=O)c3cc(-c4ccc(F)cc4)[nH]c3C)CC2)cc1	none
O=C(CSCC(=O)N1CCCCC1)Nc1nc(-c2ccccc2)c(-c2ccccc2)s1	TWEAK-Fn14 inh 52
CCc1noc(C)c1C(=O)OCC(=O)Nc1nc(-c2ccc(F)c(F)c2)cs1	TROY signal inh 54 (no result: HSP90 inh, LGR2 antag)
Fc1ccccc1N1CCN(c2ncnc3nc[nH]c23)CC1	none
COc1ccccc1Cc1c(-c2ccc(Cl)cc2)nc2c(C)cc(Br)cn12	TWEAK-Fn14 inh 60 (no result: LMP1 NFkB inh, HSP90 inh)
CCOC(=O)c1sc(NC(=O)CNCc2ccccn2)c(C(=O)OCC)c1C	LMP1 NFkB inh 44.2
COc1ccc(NC(=O)N[C@H]2CC[C@H](CCNC(=O)CN3CCOCC3)O[C@H]2CO)cc1	none (no result: aDG glyco up, LMP1 NFkB inh, TROY signal inh, HSP90 inh, TWEAK-Fn14 inh)
CCN(C[C@@H]1[C@H](c2ccccc2)[C@@H](CO)N1C(C)=O)C(=O)c1ccccn1	none (no result: aDG glyco up, LMP1 NFkB inh, TROY signal inh, HSP90 inh, TWEAK-Fn14 inh)
Cc1onc(-c2ccc3c(c2)OCO3)c1-c1ccc2[nH]ccc2c1	TWEAK-Fn14 inh 62
Cc1ccc(S(=O)(=O)N[C@H](C(=O)N2CCC(C(=O)N[C@@H](CC(=O)O)C(=O)O)CC2)C(C)C)cc1	LMP1 NFkB inh 74.4
COc1cccc(-c2cnc3c(c2)C(=O)N([C@@H](C)CO)C[C@H](C)[C@@H](CN(C)Cc2ccc(C(=O)O)cc2)O3)c1	none (no result: aDG glyco up, LMP1 NFkB inh, TROY signal inh, HSP90 inh, TWEAK-Fn14 inh)
COc1ccc(S(=O)(=O)N(C)C[C@H]2Oc3ccc(NC(=O)Nc4cccc5ccccc45)cc3CC(=O)N([C@H](C)CO)C[C@H]2C)cc1	none (no result: aDG glyco up, LMP1 NFkB inh, TROY signal inh, HSP90 inh, TWEAK-Fn14 inh)
COc1ccc(NC(=O)c2cc3ccccc3oc2=O)cc1	LMP1 NFkB inh 73, TROY signal inh 74, LGR2 antag 76, TWEAK-Fn14 inh 100 (no result: HSP90 inh)
O=C(NC(=Nc1nc2ccccc2o1)NC(=O)c1ccccc1)c1ccccc1	none
O=C(CSc1ncnc2c1oc1ccccc12)Nc1ccccc1C(F)(F)F	TROY signal inh 82, TWEAK-Fn14 inh 91
C[C@@H]1CN([C@H](C)CO)S(=O)(=O)c2ccc(C#CCN(C)C)cc2O[C@H]1CN(C)Cc1ccccc1	none (no result: aDG glyco up, LMP1 NFkB inh, TROY signal inh, HSP90 inh, TWEAK-Fn14 inh)
Cc1nc(-c2ccc(C(=O)Nc3cccc(Br)c3)cc2)cs1	TWEAK-Fn14 inh 66
C[C@@H]1CN([C@@H](C)CO)C(=O)Cc2cc(N(C)C)ccc2O[C@H]1CN(C)Cc1ccc(Cl)c(Cl)c1	none (no result: aDG glyco up, LMP1 NFkB inh, TROY signal inh, HSP90 inh, TWEAK-Fn14 inh)
COCC(=O)N1[C@H](CO)[C@H](c2ccccc2)[C@@H]1C#N	none (no result: aDG glyco up, LMP1 NFkB inh, TROY signal inh, HSP90 inh, TWEAK-Fn14 inh)
Cc1cc(NC(c2cccnc2)c2c(C)[nH]c3ccccc23)no1 (configuration not stated)	HSP90 inh 16 (no result: LGR2 antag)
CC(C)CN(C(=O)COC(=O)C12CC3CC(CC(C3)C1)C2)c1c(N)n(Cc2ccccc2)c(=O)[nH]c1=O	LGR2 antag inconclusive, TWEAK-Fn14 inh 55 (no result: HSP90 inh)
CS(=O)(=O)Nc1ccc2c(c1)[C@@H]1C[C@@H](CC(=O)NCc3ccc(Cl)cc3)O[C@H](CO)[C@@H]1O2	none (no result: aDG glyco up, LMP1 NFkB inh, TROY signal inh, HSP90 inh, TWEAK-Fn14 inh)
CCn1c(SCC(=O)Nc2nc3ccccc3s2)nnc1-c1ccc(Br)cc1	TWEAK-Fn14 inh 66 (no result: LGR2 antag)
C[C@@H]1CN([C@H](C)CO)S(=O)(=O)c2ccc(-c3cccnc3)cc2O[C@@H]1CN(C)C(=O)C1CC1	none (no result: aDG glyco up, LMP1 NFkB inh, TROY signal inh, HSP90 inh, TWEAK-Fn14 inh)
CCOc1ccc(Br)cc1S(=O)(=O)Nc1cccc(S(=O)(=O)N(C)c2ccccc2)c1	TROY signal inh 77
CSc1ncccc1C(=O)OCC(=O)c1cc(C)n(CC2CCCO2)c1C (configuration not stated)	TROY signal inh 62, TWEAK-Fn14 inh 76
O=C(Nc1ccc2c(c1)[C@H]1C[C@H](CC(=O)N3CCOCC3)O[C@@H](CO)[C@H]1O2)c1cccnc1	none (no result: aDG glyco up, LMP1 NFkB inh, TROY signal inh, HSP90 inh, TWEAK-Fn14 inh)
C[C@@H]1CN([C@H](C)CO)C(=O)c2cc(NS(=O)(=O)c3cn(C)cn3)ccc2O[C@@H](C)CCCCO[C@@H]1CN(C)Cc1ccc(C(=O)O)cc1	none (no result: aDG glyco up, LMP1 NFkB inh, TROY signal inh, HSP90 inh, TWEAK-Fn14 inh)
O=C(CSc1ncnc2scc(-c3ccccc3)c12)Nc1ccc(C(=O)O)cc1	none
COC(=O)N1C(=O)[C@](c2ccc(Cl)cc2)(C(C)C)N1C(=O)OC	none
NC(=S)NN=Cc1nccc2c(C(F)(F)C(F)(F)C(F)(F)F)cccc12	LMP1 NFkB inh 82.3 (no result: HSP90 inh)
CCOC(=O)/C(=C\c1ccccc1)C(=O)c1cc(C(C)=O)c(Nc2ccccc2)s1	LMP1 NFkB inh 52.9, TWEAK-Fn14 inh 70.1 (no result: LGR2 antag)
COc1ccc2c3c([nH]c2c1)[C@@H](CO)N(C(=O)C1CCC1)CC31CN(S(C)(=O)=O)C1	none (no result: aDG glyco up, LMP1 NFkB inh, TROY signal inh, HSP90 inh, TWEAK-Fn14 inh)
Cc1cccc(-c2ccc([C@@H]3[C@@H](CO)N4CCCCN(S(=O)(=O)c5ccccc5C)C[C@@H]34)cc2)c1	none (no result: aDG glyco up, LMP1 NFkB inh, TROY signal inh, HSP90 inh, TWEAK-Fn14 inh)
O=C(c1ccccc1Cl)N1N=C(c2ccc(Br)cc2)CC1c1nc2ccccc2[nH]1 (configuration not stated)	TROY signal inh 61 (no result: LGR2 antag)
CCCNC(=O)N(C)C[C@@H]1Oc2cc(C#Cc3ccccn3)ccc2S(=O)(=O)N([C@@H](C)CO)C[C@@H]1C	none (no result: aDG glyco up, LMP1 NFkB inh, TROY signal inh, HSP90 inh, TWEAK-Fn14 inh)
O=C(/C=C/c1ccc([N+](=O)[O-])cc1)Nc1ncc([N+](=O)[O-])s1	LGR2 antag 94, TWEAK-Fn14 inh 66
CCN(CC)CCN1C(=O)c2ccccc2NC1c1ccc(C)cc1 (configuration not stated)	none
COc1cc(/C=C(\C#N)c2nc3ccccc3[nH]2)ccc1Oc1ccc([N+](=O)[O-])cn1	TROY signal inh 52
COc1ccc(N2CCN(C(=O)Cn3cncn3)CC2)cc1	none
O=C(c1cccs1)c1c[nH]cc1-c1ccccc1	none (no result: LMP1 NFkB inh, HSP90 inh)
O=C(/C=C/c1ccccc1)NC(NC(=S)Nc1cccc(Cl)c1)C(Cl)(Cl)Cl (configuration not stated)	LMP1 NFkB inh 56, TWEAK-Fn14 inh 63 (no result: LGR2 antag)
O=C(CSc1nnnn1C1CC2CCC1C2)Nc1ccnc2ccccc12 (configuration not stated)	aDG glyco up 7.4 (no result: LGR2 antag)
C[C@@H]1CN([C@@H](C)CO)C(=O)c2cc(NC(=O)Nc3ccc(C(F)(F)F)cc3)ccc2O[C@@H]1CN(C)S(=O)(=O)c1ccc(F)cc1	none (no result: aDG glyco up, LMP1 NFkB inh, TROY signal inh, HSP90 inh, TWEAK-Fn14 inh)
Clc1ccc(-c2ccnc(Oc3ccc4ccccc4c3)n2)cc1	LMP1 NFkB inh 56.6
N#C[C@H]1[C@H](c2ccc(-c3cccnc3)cc2)[C@@H](CO)N1C(=O)C1CCC1	none (no result: aDG glyco up, LMP1 NFkB inh, TROY signal inh, HSP90 inh, TWEAK-Fn14 inh)
N#Cc1cc(-c2ccccc2)nc(Oc2ccc(Cl)cc2)n1	TWEAK-Fn14 inh 50.1
